The inhibition is the change of the read-out against control, counted positive when it falls.

In all, about 300,000 compounds went through this assay and about 3,200 (1.1%) were called active. Only a selection was taken, and actives are over-represented in it overall. Unmarked numbers belong to inactive results. Cut-off read from the data, not from the text of the source: active = inhibition above about 75%; inconclusive = no clear call, values can overlap the other calls; inactive = below that; tested in HMLE shEcad cells.

The nature of the experiment: growth suppression of cancer stem-like cells – cell-based, luminescence, primary screen (AID 2717). To be noted: cancer stem cell-like cells viability, at 7.5 µM, active compounds read high.
For `O=C1C2(Cl)C3(Cl)C4(Cl)C(Cl)(Cl)C5(Cl)C3(Cl)C1(Cl)C5(Cl)C24Cl` (stereo not given), the inhibition is 101% (active).

As to `Nc1ccc([N+](=O)[O-])cc1`, the inhibition was 22.2%.

As to `COc1ccc(-c2nn(CCC#N)cc2C(=O)O)cc1`, the inhibition is 1.09%.

As for `O=C(O)C1CSC(c2cccnc2)N1` (stereo not given), the inhibition is -4.58%.

As to `C[C@]12CCC3C(CC[C@H]4C[C@@H](O)CC[C@]34C)C1C[C@@H](O)[C@H]2O` (stereo not given in full), the inhibition is -9.01%.

As to `COC(=O)C1=C(c2cccc(OCc3ccccc3)c2)C[C@@H]2CC[C@H]1N2C(=O)NCc1ccc(Br)cc1`, the inhibition was 30%.

Regarding `C[C@]12CC[C@H](O)CC1=C([N+](=O)[O-])CC1C2CC[C@@]2(C)C1CC[C@@H]2O` (stereo not given in full), the inhibition is 19.8%.

Regarding `CCC(=O)c1ccc(OCC(=O)N2CCN(CC(=O)Nc3ccc(C)cc3)CC2)cc1`, the inhibition is -4.41%.

On to `O=C1NC(=O)N(CCc2ccc(F)cc2)C(=O)/C1=C/C=C/c1ccccc1`, for which the inhibition was 89.8% (active).

As to `Cc1ccc(-n2c(C)cc(/C=C3\C(=O)NC(=O)N(C)C3=O)c2C)cc1C`, the inhibition is -18.6%.

Consider `COC(=O)C1=C(c2ccc(-c3ccccc3)c(F)c2)C[C@@H]2CC[C@H]1N2C(=O)NCc1ccc(F)cc1`, for which the inhibition is 36.3%.

Regarding `CC(Cc1cccs1)NCc1ccc(Cl)cc1` (stereo not given), the inhibition was -5.86%.

As to `COC(=O)C1=C(c2ccc(F)cc2OCc2ccccc2)C[C@@H]2CC[C@H]1N2C(=O)NCc1ccc(Cl)cc1`, the inhibition is 15.5%.

Turning to `O=C(O)COc1ccccc1/C=C1\C(=O)NC(=O)N(CCC2=CCCCC2)C1=O`, the inhibition is -7.06%.

For `C[C@]12CCC3C(CC[C@H]4C[C@@H](O)CC[C@]34C)C1CC[C@@H]2O` (stereo not given in full), the inhibition is -19.5%.

Regarding `COC(=O)C1=C(c2ccc(Cl)c(C(F)(F)F)c2)C[C@@H]2CC[C@H]1N2C(=O)NC1CC1`, the inhibition was -14.7%.

Consider `N#Cc1ccc(Cn2cc(C(=O)c3ccco3)c3ccccc32)cc1`, for which the inhibition is 6.82%.

With `COC(=O)C1=C(c2ccc(F)cc2OCc2ccccc2)C[C@@H]2CC[C@H]1N2C(=O)NCc1ccc2[nH]ccc2c1`, the inhibition is 9.97%.

Turning to `COC(=O)C1=C(c2ccccc2OCc2ccccc2)C[C@@H]2CC[C@H]1N2C(=O)NCc1ccc(OC)cc1`, the inhibition was 6.19%.

Turning to `CCCCCCCCCCCCn1ccc(=N)cc1`, the inhibition was 102% (active).

Regarding `O=C1NC(=O)N(Cc2ccco2)C(=O)/C1=C\c1ccc(-c2ccc(F)cc2)o1`, the inhibition is -3.26%.

For the compound `N=c1ccccn1Cc1ccccc1`, the inhibition is 1.97%.

Take `CCC1(C)CC(CCNCc2ccc(N(C)C)cc2)(c2ccc(F)cc2)CCO1` (stereo not given): the inhibition is 15%.

Consider `Cc1ccc(P(=S)(c2ccc(C)o2)N2CCOCC2)o1`, for which the inhibition is 76.5% (active).

For the compound `COC(=O)C1=C(c2c(C)noc2C)C[C@@H]2CC[C@H]1N2C(=O)NCc1ccc2c(c1)OCO2`, the inhibition is 2.81%.

On to `C[C@]12CC[C@H](O)C[C@H]1CC[C@@H]1C2CC[C@]2(C)[C@@H](C3=CC(=O)OC3)[C@@H](O)C[C@]12O` (stereo not given in full), for which the inhibition was 85% (active).

`CC(Cc1ccccc1)NC=O` (stereo not given): the inhibition was -4.89%.

As to `CC(=O)NC(=O)NC(C)Cc1ccccc1` (stereo not given), the inhibition is -9.41%.

On to `CC(Cc1ccccc1)NCCC(c1ccccc1)c1ccccc1` (stereo not given), for which the inhibition is 86.3% (active).

As for `COc1ccc(Br)cc1CNCCc1cccc(Cl)c1`, the inhibition was 35.5%.
